Results taken from the supplement of paper PMC10849652.
Targets with a hit are over-represented here; the source holds about 8,800 in all. About 0.5% of all pairs of compound and target were hits.

What was measured:
Assay in all cases: log2 fold change, soluble protein after heating vs DMSO (PISA); higher = thermal stabilisation; K562 lysate, 10 uM; active = over 0.2 and 3.5 SD of the protein, either way, in both replicates (recomputed)
[1] = compound: CS(=O)(=O)CCNCc1ccc(-c2ccc3ncnc(Nc4ccc(OCc5cccc(F)c5)c(Cl)c4)c3c2)o1 [lapatinib]
How it was run: (§1)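 Soluble protein was defined as the supernatant remaining after 21,000xg for 90 min, following pooling of heated aliquots and adjustment to 0.5% NP-40 at 4°C. Before that, crude K562 extract at 1 mg/mL protein in PBS pH 7.4 with 1 mM MgCl2 was treated with 10 μM compound for 30 min and heated for 3 min across 48°C-58°C. Quantification used TMTpro 16plex LC-MS/MS with channel sums equalised, and values are log-two fold changes in thermal stability relative to solvent controls from duplicates.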

[2] = compound: CS(=O)(=O)N1CCN(Cc2cc3nc(-c4cccc5[nH]ncc45)nc(N4CCOCC4)c3s2)CC1 [pictilisib]
How it was run: as §1

[3] = compound: C[C@@H](Oc1cc(-c2cnn(C3CCNCC3)c2)cnc1N)c1c(Cl)ccc(F)c1Cl [crizotinib]
How it was run: as §1

[4] = compound: C[C@H](C1=CC=C(C=C1)C(=O)NC2=C3C=CNC3=NC=C2)N
How it was run: as §1

[5] = compound: C[C@H](Nc1ncnc2nc[nH]c12)c1cc2cccc(Cl)c2c(=O)n1-c1ccccc1 [duvelisib]
How it was run: as §1

[6] = compound: Cc1cc(Nc2cc(CN3CCOCC3)c3nc(C)c(Cc4ccc(Cl)cc4F)n3n2)n[nH]1 [gandotinib]
How it was run: as §1

[7] = compound: Cc1cc(Nc2cc(N3CCN(C)CC3)nc(Sc3ccc(NC(=O)C4CC4)cc3)n2)n[nH]1 [tozasertib]
How it was run: as §1

[8] = compound: Cc1ccc(-n2nc(C(C)(C)C)cc2NC(=O)Nc2ccc(OCCN3CCOCC3)c3ccccc23)cc1 [doramapimod]
How it was run: as §1

[9] = compound: Cc1ccc(NC(=O)c2ccc(CN3CC[C@H](N(C)C)C3)c(C(F)(F)F)c2)cc1Nc1nccc(-c2cncnc2)n1 [bafetinib]
How it was run: as §1

[10] = compound: Cc1cccc(CC(=O)N2CCc3c2ccc(-c2cn(C)c4ncnc(N)c24)c3F)n1
How it was run: as §1

Measured: log2 fold change

KSR1 (UniProt Q8IVT5)
inactive: [1] -0.107 | [2] 0.064 | [3] -0.015 | [4] 0.006 | [5] -0.026 | [6] -0.087 | [7] 0.017 | [8] -0.065 | [9] -0.038 | [10] -0.156

KIF4B (UniProt Q2VIQ3)
inactive: [1] 0.03 | [2] -0.001 | [3] -0.02 | [4] 0.029 | [5] -0.023 | [6] -0.051 | [7] -0.033 | [8] 0.015 | [9] -0.04 | [10] 0.035

MARK3 (UniProt P27448)
Sequence of UniProt P27448 (P27448 whole entry, looked up): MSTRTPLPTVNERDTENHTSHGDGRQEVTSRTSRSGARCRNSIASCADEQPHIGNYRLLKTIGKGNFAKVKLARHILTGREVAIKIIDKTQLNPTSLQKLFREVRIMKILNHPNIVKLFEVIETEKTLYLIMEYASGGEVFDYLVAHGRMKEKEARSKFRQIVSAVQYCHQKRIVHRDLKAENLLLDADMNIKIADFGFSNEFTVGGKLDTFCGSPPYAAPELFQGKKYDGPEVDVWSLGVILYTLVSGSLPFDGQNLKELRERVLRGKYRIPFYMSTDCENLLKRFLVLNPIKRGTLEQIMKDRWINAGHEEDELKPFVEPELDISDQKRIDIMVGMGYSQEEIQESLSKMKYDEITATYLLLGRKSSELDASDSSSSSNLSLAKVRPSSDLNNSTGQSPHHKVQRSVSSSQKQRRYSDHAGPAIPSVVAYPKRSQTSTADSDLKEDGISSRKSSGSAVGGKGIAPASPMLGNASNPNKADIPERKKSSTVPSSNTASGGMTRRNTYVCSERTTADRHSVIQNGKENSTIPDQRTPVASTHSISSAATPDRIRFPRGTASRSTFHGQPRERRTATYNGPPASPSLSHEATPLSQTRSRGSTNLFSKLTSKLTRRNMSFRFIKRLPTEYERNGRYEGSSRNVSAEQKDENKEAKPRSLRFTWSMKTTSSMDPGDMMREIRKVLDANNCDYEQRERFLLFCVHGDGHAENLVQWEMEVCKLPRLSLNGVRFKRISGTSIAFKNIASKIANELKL
inactive: [1] 0.007 | [2] -0.061 | [3] -0.206 | [4] 0.043 | [5] 0.011 | [6] -0.089 | [7] -0.143 | [8] -0.081 | [9] -0.088 | [10] 0.049

MRPL28 (UniProt Q13084)
active: [4] 0.482
inactive: [1] -0.046 | [2] 0.03 | [3] -0.08 | [5] 0.043 | [6] -0.246 | [7] 0.059 | [8] -0.012 | [9] -0.04 | [10] -0.228

MED17 (UniProt Q9NVC6)
inactive: [1] 0.003 | [2] 0.018 | [3] -0.029 | [4] -0.058 | [5] -0.005 | [6] -0.037 | [7] -0.043 | [8] 0.008 | [9] -0.005 | [10] 0.034

LRRC7 (UniProt Q96NW7)
Sequence of UniProt Q96NW7 (Q96NW7 whole entry, looked up): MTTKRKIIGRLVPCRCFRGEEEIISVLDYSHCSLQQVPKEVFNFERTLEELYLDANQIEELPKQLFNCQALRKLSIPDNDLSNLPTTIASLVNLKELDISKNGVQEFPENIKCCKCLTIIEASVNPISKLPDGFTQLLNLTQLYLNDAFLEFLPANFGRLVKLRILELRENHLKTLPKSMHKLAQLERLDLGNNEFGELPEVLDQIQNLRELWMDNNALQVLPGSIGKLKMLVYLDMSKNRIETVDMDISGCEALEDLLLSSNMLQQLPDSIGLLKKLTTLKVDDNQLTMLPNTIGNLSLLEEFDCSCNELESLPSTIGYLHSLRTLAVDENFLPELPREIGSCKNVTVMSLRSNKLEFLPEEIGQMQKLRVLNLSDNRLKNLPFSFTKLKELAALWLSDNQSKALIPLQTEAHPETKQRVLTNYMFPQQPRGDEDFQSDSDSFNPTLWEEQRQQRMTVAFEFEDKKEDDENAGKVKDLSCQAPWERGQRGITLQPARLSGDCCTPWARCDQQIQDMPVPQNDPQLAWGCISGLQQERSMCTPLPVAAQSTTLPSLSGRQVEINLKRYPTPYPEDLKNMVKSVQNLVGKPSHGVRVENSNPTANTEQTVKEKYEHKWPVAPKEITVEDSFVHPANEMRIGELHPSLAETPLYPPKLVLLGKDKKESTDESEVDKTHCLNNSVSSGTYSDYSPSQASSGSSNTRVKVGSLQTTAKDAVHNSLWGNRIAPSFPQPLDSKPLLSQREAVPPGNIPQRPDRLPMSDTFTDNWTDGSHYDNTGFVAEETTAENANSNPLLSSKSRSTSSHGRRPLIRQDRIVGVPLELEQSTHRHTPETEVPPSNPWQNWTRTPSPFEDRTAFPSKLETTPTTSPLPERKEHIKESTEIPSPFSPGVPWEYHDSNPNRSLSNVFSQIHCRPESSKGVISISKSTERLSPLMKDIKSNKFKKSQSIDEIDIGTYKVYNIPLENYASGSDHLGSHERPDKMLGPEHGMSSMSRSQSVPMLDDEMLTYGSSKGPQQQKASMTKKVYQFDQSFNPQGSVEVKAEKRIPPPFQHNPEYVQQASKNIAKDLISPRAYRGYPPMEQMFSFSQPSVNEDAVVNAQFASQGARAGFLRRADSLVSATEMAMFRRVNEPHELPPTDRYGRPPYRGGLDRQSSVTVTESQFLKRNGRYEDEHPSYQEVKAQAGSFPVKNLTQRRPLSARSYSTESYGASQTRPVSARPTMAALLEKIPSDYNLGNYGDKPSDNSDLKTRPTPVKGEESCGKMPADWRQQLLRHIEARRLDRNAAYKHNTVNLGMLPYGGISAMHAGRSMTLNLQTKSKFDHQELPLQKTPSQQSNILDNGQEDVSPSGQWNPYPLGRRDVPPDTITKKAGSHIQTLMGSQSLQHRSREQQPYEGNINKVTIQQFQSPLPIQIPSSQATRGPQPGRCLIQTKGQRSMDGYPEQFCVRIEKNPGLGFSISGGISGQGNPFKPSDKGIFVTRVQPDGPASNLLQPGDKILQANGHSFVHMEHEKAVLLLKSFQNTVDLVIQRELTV
inactive: [1] -0.048 | [2] 0.041 | [3] 0.065 | [4] -0.025 | [5] 0.083 | [6] -0.07 | [7] -0.018 | [8] 0.001 | [9] 0.112 | [10] 0.093

KIF21A isoform 5 (UniProt Q7Z4S6)
inactive: [1] -0.014 | [2] -0.018 | [3] -0.021 | [4] 0.157 | [5] -0.032 | [6] -0.077 | [7] 0.005 | [8] 0.019 | [9] -0.019 | [10] -0.062

L3HYPDH (UniProt Q96EM0)
Sequence of UniProt Q96EM0 (Q96EM0 whole entry, looked up): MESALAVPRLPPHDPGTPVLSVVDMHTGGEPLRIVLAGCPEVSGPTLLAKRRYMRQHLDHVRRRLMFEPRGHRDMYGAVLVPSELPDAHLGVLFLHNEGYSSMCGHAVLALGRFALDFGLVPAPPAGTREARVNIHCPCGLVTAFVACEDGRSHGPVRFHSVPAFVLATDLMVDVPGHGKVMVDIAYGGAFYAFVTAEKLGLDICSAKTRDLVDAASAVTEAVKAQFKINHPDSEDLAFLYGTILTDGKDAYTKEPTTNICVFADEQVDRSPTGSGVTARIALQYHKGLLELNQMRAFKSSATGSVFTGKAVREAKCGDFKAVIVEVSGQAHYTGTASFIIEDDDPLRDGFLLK
inactive: [1] -0.019 | [2] -0.032 | [3] -0.028 | [4] -0.045 | [5] -0.014 | [6] 0.018 | [7] -0.002 | [8] 0.036 | [9] -0.018 | [10] -0.048

MAPK9 (UniProt P45984)
inactive: [1] 0.001 | [2] 0.088 | [3] -0.021 | [4] 0.026 | [5] 0.006 | [6] 0.035 | [7] 0.033 | [8] 0.192 | [9] -0.011 | [10] -0.15

MARK1 (UniProt Q9P0L2)
inactive: [1] 0.037 | [2] -0.065 | [3] -0.175 | [4] 0.026 | [5] -0.002 | [6] -0.192 | [7] -0.084 | [8] 0.155 | [9] -0.034 | [10] 0.05

LSS (UniProt P48449)
active: [3] 0.252
inactive: [1] 0 | [2] 0.11 | [4] 0.01 | [5] 0.008 | [6] 0.028 | [7] 0.02 | [8] 0.031 | [9] 0.13 | [10] -0.013

LSM8 (UniProt O95777)
Sequence of UniProt O95777 (O95777 whole entry, looked up): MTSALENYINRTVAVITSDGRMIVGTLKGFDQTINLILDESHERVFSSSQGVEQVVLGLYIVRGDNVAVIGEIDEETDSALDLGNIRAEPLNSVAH
inactive: [1] -0.005 | [2] -0.067 | [3] 0.02 | [4] -0.028 | [5] 0.002 | [6] 0.007 | [7] 0.037 | [8] 0.016 | [9] 0.176 | [10] 0.026

MAP11 (UniProt Q8WVR3)
inactive: [1] -0.047 | [2] -0.028 | [3] -0.011 | [4] -0.102 | [5] -0.04 | [6] -0.06 | [7] -0.024 | [8] -0.024 | [9] -0.021 | [10] 0.001

KNL1 (UniProt Q8NG31)
inactive: [1] 0.007 | [2] -0.031 | [3] -0.015 | [4] -0.011 | [5] -0.001 | [6] -0.032 | [7] -0.027 | [8] 0.008 | [9] -0.017 | [10] 0.016

KPNA4 (UniProt O00629)
inactive: [1] 0.03 | [2] 0.011 | [3] -0.044 | [5] 0.012 | [6] 0.089 | [7] -0.018 | [8] 0.02 | [9] 0.049 | [10] 0.155
active: [4] -0.217

MED12 isoform 2 (UniProt Q93074)
inactive: [1] 0.009 | [2] 0.017 | [3] -0.017 | [4] 0.002 | [5] 0 | [6] -0.072 | [7] -0.033 | [8] 0.011 | [9] -0.012 | [10] -0.011

MRPL30 isoform 2 (UniProt Q8TCC3)
active: [4] 0.746 | [6] -0.373 | [10] -0.458
inactive: [1] 0.03 | [2] -0.029 | [3] -0.094 | [5] 0.068 | [7] 0.158 | [8] 0.013 | [9] 0.043

MAPKAPK5 (UniProt Q8IW41)
inactive: [1] 0.05 | [2] -0.008 | [3] -0.085 | [4] 0.111 | [5] 0.04 | [6] -0.07 | [7] -0.004 | [8] 0.015 | [9] 0.019 | [10] -0.053

LIG3 (UniProt P49916)
inactive: [1] -0.007 | [2] 0.006 | [3] -0.044 | [4] -0.008 | [5] 0.01 | [6] -0.05 | [7] -0.004 | [8] 0.016 | [9] -0.046 | [10] 0.016

LZTS1 (UniProt Q9Y250)
Sequence of UniProt Q9Y250 (Q9Y250 whole entry, looked up): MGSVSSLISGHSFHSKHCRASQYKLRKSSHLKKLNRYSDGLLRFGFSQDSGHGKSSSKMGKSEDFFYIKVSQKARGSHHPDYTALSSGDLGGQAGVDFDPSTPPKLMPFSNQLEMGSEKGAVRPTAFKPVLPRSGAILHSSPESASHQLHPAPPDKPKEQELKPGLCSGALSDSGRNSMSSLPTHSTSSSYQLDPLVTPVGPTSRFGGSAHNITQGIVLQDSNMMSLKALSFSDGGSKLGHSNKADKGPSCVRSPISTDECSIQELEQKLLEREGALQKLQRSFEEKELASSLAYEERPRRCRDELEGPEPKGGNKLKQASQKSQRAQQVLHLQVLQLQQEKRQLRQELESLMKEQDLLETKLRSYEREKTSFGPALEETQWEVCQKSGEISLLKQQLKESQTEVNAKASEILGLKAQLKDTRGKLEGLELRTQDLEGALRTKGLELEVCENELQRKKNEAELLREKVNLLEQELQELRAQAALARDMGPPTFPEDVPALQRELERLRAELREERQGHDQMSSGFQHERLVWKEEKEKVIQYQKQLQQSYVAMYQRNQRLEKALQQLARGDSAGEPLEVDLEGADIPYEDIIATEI
inactive: [1] -0.136 | [2] -0.222 | [3] -0.821 | [4] -0.233 | [5] 0.308 | [6] -0.137 | [7] -0.1 | [8] 0.177 | [9] -0.268 | [10] 0.083

MRPL46 (UniProt Q9H2W6)
active: [4] 0.452
inactive: [1] 0.019 | [2] 0.096 | [3] -0.011 | [5] 0.033 | [6] -0.09 | [7] 0.008 | [8] 0.024 | [9] 0.034 | [10] -0.073

MBOAT2 (UniProt Q6ZWT7)
inactive: [1] -0.067 | [2] 0.061 | [3] -0.005 | [4] -0.175 | [5] 0.009 | [7] 0.106 | [8] -0.12 | [9] -0.049 | [10] 0.281
active: [6] 0.319

KIFC1 (UniProt Q9BW19)
inactive: [1] -0.021 | [2] -0.013 | [3] -0.019 | [4] -0.016 | [5] -0.003 | [6] -0.05 | [7] 0.047 | [8] 0.021 | [9] -0.027 | [10] 0.031

KIF11 (UniProt P52732)
inactive: [1] 0 | [2] 0.021 | [3] 0.001 | [4] -0.03 | [5] 0.017 | [6] -0.042 | [7] 0.006 | [8] 0.014 | [9] -0.014 | [10] 0.063

MIF4GD isoform 3 (UniProt A9UHW6)
inactive: [1] -0.008 | [2] -0.054 | [3] 0.012 | [4] 0.023 | [5] 0.041 | [6] 0.021 | [7] 0.005 | [8] 0.025 | [9] -0.03 | [10] 0.013

MICU1 isoform 3 (UniProt Q9BPX6)
Sequence of UniProt Q9BPX6 (Q9BPX6 whole entry, looked up): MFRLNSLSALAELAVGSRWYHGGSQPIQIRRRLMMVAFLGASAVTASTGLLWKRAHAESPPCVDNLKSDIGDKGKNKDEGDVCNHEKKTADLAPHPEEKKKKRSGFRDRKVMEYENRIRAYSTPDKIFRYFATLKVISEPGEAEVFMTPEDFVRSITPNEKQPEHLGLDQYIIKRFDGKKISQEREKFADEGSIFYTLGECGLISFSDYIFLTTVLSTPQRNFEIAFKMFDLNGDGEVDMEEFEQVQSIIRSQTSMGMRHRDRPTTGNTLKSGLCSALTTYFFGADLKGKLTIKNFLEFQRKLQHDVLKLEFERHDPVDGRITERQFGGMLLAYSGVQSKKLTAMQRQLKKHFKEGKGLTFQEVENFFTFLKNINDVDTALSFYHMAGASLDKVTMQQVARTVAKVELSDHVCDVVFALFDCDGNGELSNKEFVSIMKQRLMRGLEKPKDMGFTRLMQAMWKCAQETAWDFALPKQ
inactive: [1] -0.052 | [2] -0.053 | [3] -0.107 | [5] -0.007 | [7] 0.049 | [8] -0.008 | [9] -0.077 | [10] -0.209
active: [4] 0.253 | [6] -0.408

MICU2 (UniProt Q8IYU8)
active: [6] -0.264
inactive: [1] -0.057 | [2] 0.036 | [3] -0.043 | [4] 0.026 | [5] 0.015 | [7] 0.083 | [8] 0.029 | [9] -0.056 | [10] 0.029

LAP3 (UniProt P28838)
active: [4] -0.531 | [6] 0.385 | [10] 0.331
inactive: [1] -0.021 | [2] 0.003 | [3] -0.102 | [5] 0.034 | [7] -0.126 | [8] 0.02 | [9] 0.014

MLXIP (UniProt Q9HAP2)
inactive: [1] -0.009 | [2] -0.049 | [3] -0.023 | [4] -0.052 | [5] -0.078 | [6] -0.032 | [7] 0.019 | [8] 0.009 | [9] -0.01 | [10] 0.043

MED13L (UniProt Q71F56)
inactive: [1] 0.034 | [2] -0.072 | [3] -0.039 | [4] -0.047 | [5] -0.083 | [6] -0.005 | [7] -0.019 | [8] 0.026 | [9] -0.061 | [10] 0.035

MRPL15 (UniProt Q9P015)
inactive: [1] -0.021 | [2] 0.036 | [3] -0.045 | [5] -0.013 | [6] 0.134 | [7] 0 | [8] 0.079 | [9] -0.063 | [10] 0.241
active: [4] -0.421

KMT2B (UniProt Q9UMN6)
inactive: [3] 0.073 | [5] -0.034 | [7] 0.073 | [8] -0.033

LSM11 (UniProt P83369)
Sequence of UniProt P83369 (P83369 whole entry, looked up): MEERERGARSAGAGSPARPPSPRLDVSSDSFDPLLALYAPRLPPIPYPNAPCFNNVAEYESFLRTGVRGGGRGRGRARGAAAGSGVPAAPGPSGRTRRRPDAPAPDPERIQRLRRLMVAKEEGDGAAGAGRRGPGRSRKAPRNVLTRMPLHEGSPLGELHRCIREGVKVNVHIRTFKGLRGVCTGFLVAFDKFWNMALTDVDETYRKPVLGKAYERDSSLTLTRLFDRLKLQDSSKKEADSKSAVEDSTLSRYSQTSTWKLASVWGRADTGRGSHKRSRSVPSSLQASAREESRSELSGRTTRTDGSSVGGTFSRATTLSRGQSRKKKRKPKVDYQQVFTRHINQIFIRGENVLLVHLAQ
inactive: [3] 0.025 | [4] -0.123 | [5] 0.009 | [6] 0.039 | [7] 0.011 | [8] 0.123 | [10] -0.394

KIF18B (UniProt Q86Y91)
Sequence of UniProt Q86Y91 (Q86Y91 whole entry, looked up): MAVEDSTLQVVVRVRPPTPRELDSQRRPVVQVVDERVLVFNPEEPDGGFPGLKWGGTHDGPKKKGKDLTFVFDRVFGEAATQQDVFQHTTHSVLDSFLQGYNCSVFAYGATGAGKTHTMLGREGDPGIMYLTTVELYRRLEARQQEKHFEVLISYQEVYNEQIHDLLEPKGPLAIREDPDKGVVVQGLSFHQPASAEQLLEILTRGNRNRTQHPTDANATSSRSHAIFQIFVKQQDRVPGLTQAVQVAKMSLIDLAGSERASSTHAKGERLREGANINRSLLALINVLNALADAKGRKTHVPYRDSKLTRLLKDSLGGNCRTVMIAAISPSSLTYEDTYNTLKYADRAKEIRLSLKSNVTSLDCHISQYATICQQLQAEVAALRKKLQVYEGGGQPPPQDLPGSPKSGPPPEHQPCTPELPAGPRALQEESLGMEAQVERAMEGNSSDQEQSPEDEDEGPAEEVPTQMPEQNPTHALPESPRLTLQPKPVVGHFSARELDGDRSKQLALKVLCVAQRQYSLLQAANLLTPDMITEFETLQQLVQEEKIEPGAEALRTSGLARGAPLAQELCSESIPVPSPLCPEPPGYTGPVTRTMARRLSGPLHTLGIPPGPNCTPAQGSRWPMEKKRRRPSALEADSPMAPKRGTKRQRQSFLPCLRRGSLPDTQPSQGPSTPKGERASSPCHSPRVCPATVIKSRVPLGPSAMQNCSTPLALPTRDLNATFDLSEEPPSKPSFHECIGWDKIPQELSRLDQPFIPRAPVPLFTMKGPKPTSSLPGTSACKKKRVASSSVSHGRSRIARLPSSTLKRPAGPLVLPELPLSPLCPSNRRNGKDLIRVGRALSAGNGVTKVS
inactive: [1] -0.024 | [3] -0.008 | [5] 0.068 | [7] -0.161 | [8] 0.077
